SNCA expr inhib – Primary qHTS assay for inhibitors of alpha-synuclein gene (SNCA) expression; HEK-293 SNCA-luciferase knock-in, luminescence, 24 h; Potency, µM (doses to about 57.2 µM), for the others: at the top dose activity change, negative = inhibition, hits mostly inhibitors; 140,000 compounds, 0.17% hits;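 further: potency means the concentration at half of the fitted maximal effect; plate controls were DMSO cells for no effect and cell-free wells for full effect; nearly all actives have a fitted effect of over 45% in size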
SNCA viab count – GF-AFC viability counterscreen for inhibitors of alpha-synuclein gene (SNCA) expression. AID 1671193, 2021. HEK-293-SNCA-luc viability, GF-AFC fluorescence, 24 h. 150,000 compounds, 0.12% hits. Potency, µM (highest dose often 57.1 µM), for the others: at the top dose activity change, negative = cytotoxicity, actives largely listed as cytotoxic;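 further: potency means the concentration at half of the fitted maximal effect; 0% = DMSO-treated cells and -100% = medium-only wells without cells; nearly all actives have a fitted effect of over 30% in size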
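HEK-293-SNCA-luc cells (1500/well) plated 24 h, then exposed 24 h to a dilution series; GF-AFC added 30 min at 37C, fluorescence 405/540 nm; normalised to medium-only and DMSO wells, Hill fit.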
IP6K1 inh – Primary qHTS assay for small molecule inhibitors of Inositol hexaphosphate kinase 1 (IP6K1); IP6K1 kinase, ADP-Glo luminescence, 2 h; hits give low values; activity change, % (series mostly up to about 58 µM); 140,000 compounds, 0.81% hits; AID 1645851, 2021; in the data active means activity change below about -25%; further: on the % scale 0 is the no-effect control and ±100 the full control effect
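ADP-Glo luminescence measures ADP made by human IP6K1 during a 2 h RT reaction with ATP/IP6 (mix at 1.3 mM/130 uM); top library doses 57.5 and 19.1 uM final.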
KDM5B inhibitor – Primary screen for KDM5B Histone Demethylases FDH-coupled qHTS; Potency, µM (titrated, usually from 57.7 µM), most hits filed as inhibitors; AID 1347165, 2019; Lysine-specific demethylase 5B (Homo sapiens), Q9UGL1; KDM5B demethylase, FDH-coupled NADH fluorescence (FDH is formaldehyde dehydrogenase); 220,000 compounds, 2.6% hits; further: potency means the concentration at half of the fitted maximal effect; 0% is about no effect; nearly all actives have a fitted effect of over 70% in size
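qHTS format, multiple compound concentrations. Buffer 50 mM HEPES pH 7.5/0.01% Tween-20; 200 nM KDM5BΔAP final; 10 min compound preincubation; substrate-mix levels 12.5 µM peptide, 25 µM α-KG, 0.25 mM NAD⁺; 30 min RT; ΔRFU.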
* = called active by the depositor; i = inactive; u = inconclusive; x = no result given; [ ] = another dose, or the depositor's remark. Only some compounds are listed: those with a hit (about 2.8% of all), similar ones and a draw of the others. Unless noted, the call rests on the fitted dose curve; in most records, active means well fitted curve in the direction sought with a large enough effect; inconclusive means small, poorly fitted or top-dose-only effect, or another doubt; inactive means no such curve, though single readings can be large; an effect the other way counts as inactive or inconclusive.

SMILES | SNCA expr inhib | SNCA viab count | IP6K1 inh | KDM5B inhibitor
Cc1cc(CNC(=O)CC2C=CS(=O)(=O)C2)c2[nH]c(-c3ccccc3)c(C)c2c1 (configuration not stated) | 80% | 3% | 10 | 28µM*
COC(=O)NC1CCN(c2nc3ncccc3o2)CC1 | 11%[87.6 µM] | 1%[87.6 µM] | -10 | 35µM*
COc1cc(OC)c(NC2=NS(=O)(=O)C(c3ccccc3)=C2C)cc1Cl | x | x | x | i
OCC1(CC2CC2)CCCN(c2nc(-c3ccccc3)no2)C1 (configuration not stated) | 113% | 6% | -4 | i
CCOC(=O)N1CCN(C(=O)c2c(-c3ccccc3Cl)noc2C)CC1 | x | x | x | i
Cc1ccc(CN2CCCCCNC(=O)CC2c2ccccc2)o1 (configuration not stated) | -10% | 4% | 6 | 28µM*
CC(C)c1ccc(CC(=O)N2CCCc3ncc(C(=O)NCCOc4ccccc4)cc32)cc1 | 7% | -23% | 29 | i
COc1cccc(Nc2ncc(-c3cccc(N(C)C)c3)c3c2OCC3)c1 | 21%[87.6 µM] | -2%[87.6 µM] | 5 | 22µM*
COc1ccc(C2CCCCCN2Cc2nc(-c3ccccc3OC)no2)cc1 (configuration not stated) | x | x | x | i
CN(C)C[C@@H]1CN(Cc2ccccn2)C[C@H]1NC(=O)c1ccc(Cl)cc1 | -4% | 2% | 19 | i
COCCC(=O)N1CCCCCCNC(=O)[C@@H]2C[C@@H](C(=O)N3CCN(c4ccccn4)CC3)C[C@@H]21 | 25% | u | -2 | u
CCOC(=O)C1CCN(C(=O)c2cn3ccnc(-c4ccc(OC)cc4)c3n2)CC1 | 2% | 5% | 22 | 25µM*
CCCOc1nccnc1NC1CCN(C(=O)c2cccnc2)CC1 | 14% | 3% | -5 | 28µM*
CN1CCOc2c(C(=O)NCc3cnn(C)c3)cc(-c3ccccc3)cc21 | -4%[87.6 µM] | -4%[87.6 µM] | -15 | 40µM*
C(#Cc1nc2ncccc2nc1OCCN1CCCC1)c1ccccc1 | x | 15µM* | -9 | x
COc1ccc(NS(=O)(=O)c2cc(-c3onc(C)c3C)ccc2C)c(OC)c1 | 0% | 4% | 0 | u
CCCn1cc(-c2ccncc2)cc1C(=O)NCc1ccccc1 | 23% | 2% | -3 | i
COc1ccc(CN2Cc3cc(NC(=O)c4ccc(Cl)cc4)ccc3OC(C)C2=O)c(OC)c1 (configuration not stated) | 0% | -26% | -11 | 25µM*
C#CCNC(=O)c1nc(-c2cccnc2)c2cnccn12 | 8%[87.6 µM] | 11%[87.6 µM] | 12 | i
CCC(CC)C(=O)N1[C@@H](c2ccco2)[C@@H](C(=O)O)C[C@]12CCCCN(CCOC)C2=O | x | x | -4 | x
O=C(NCc1ccc(F)cc1)c1nc(-c2ccc(Cl)cc2Cl)c2cnccn12 | u | -9% | 12 | 56µM*
O=C(NCc1nnc2c(-c3nc(C4CC4)no3)cccn12)c1cc(F)ccc1Cl | -29% | 5% | -7 | 28µM*
O=c1cc(N2CCOCC2)oc2c(-c3ccc(F)c(Cl)c3)nccc12 | u | 1%[87.6 µM] | -20 | 20µM*
Cc1nn2c(=O)cc(COC(=O)c3ccccc3NC(=O)C3CCCCC3)nc2s1 | -16% | -7% | -4 | i
CCCNC(=O)[C@H]1O[C@H]1C(=O)N[C@H](C(=O)N1CCC[C@@H]1C(=O)OC)C(C)CC (some centres not stated) | u | 22µM* | x | x
SMILES | SNCA expr inhib | SNCA viab count | IP6K1 inh | KDM5B inhibitor
COc1cc(C)cc(C(C(=O)O)N2CCN(c3cnccn3)CC2)c1OC (configuration not stated) | -25% | 7% | 28 | 28µM*
O=C1CN(C(=O)Cc2c[nH]c3ncc(-c4ccccc4)cc23)CCN1 | 6%[87.6 µM] | 9%[87.6 µM] | -5 | 40µM*
CNC(=O)[C@H]1C[C@H](Oc2ccccc2)CN1Cc1sccc1C | -6% | 7% | 15 | i
COC(=O)CNC(=O)c1ccc2nccn2c1 | 13%[87.6 µM] | 7%[87.6 µM] | -3 | 112µM*
O=C(c1ccc2c(c1)N(Cc1ccccc1F)C(=O)c1ccccc1S2(=O)=O)N1CCCCC1 | -27% | -28% | 14 | i
Cc1nc(N2CCC(NC(=O)CCC3CCCC3)CC2)cc(C(F)(F)F)n1 | 4% | -7% | 8 | i
COc1ccc(NC(=O)C(=O)NCC2(c3ccc(OC)c(OC)c3)CCCC2)cc1 | 29% | 11% | 25 | i
Cc1ccc2c(c1)c(C(=O)N[C@H](c1cnn(C)c1)C1CC(O)C1)nn2C (some centres not stated) | -2% | 4% | 30 | 28µM*
CCCc1noc(-c2ccn3c(CNC(=O)c4ccccn4)nnc3c2)n1 | -8% | 5% | 11 | u
O=C(O)CCNc1c(-c2ccc(F)cc2)nc2cnccn12 | 9% | 27% | 6 | 28µM*
COc1ccc(C2Cn3nnc(-c4noc(-c5ccccc5C)n4)c3CO2)cc1 (configuration not stated) | -1% | 21% | 7 | i
COc1ccc(CN2CCC3(CC2)CC(=O)c2ccccc2O3)cc1 | u | 5%[87.6 µM] | 7 | 35µM*
CCc1nc2c(NS(=O)(=O)c3cccnc3)cccn2n1 | -5% | 1% | 26 | i
CCNc1ncc(C(=O)N[C@H](C2CCNCC2)C2CC(O)C2)cn1 (some centres not stated) | -2% | -3% | 7 | 28µM*
CCNc1ncc(C(=O)N2CCN(CCCCOC)CC2)cn1 | 11% | 1% | -11 | 25µM*
COc1cccc(-c2nc(N3CCOCC3)cc3c2CN(CC2CC2)C3=O)c1OC | -11%[87.6 µM] | -1%[87.6 µM] | 0 | 35µM*
CCOC(=O)COc1ccc([N+](=O)[O-])cc1-c1ccnc2cc(-c3ccc(C)cc3)nn12 | 15% | 3% | 2 | i
COc1ccc(CN2C=C(C(=O)OCc3c(C)noc3C)C(C)=NS2(=O)=O)cc1 | -12% | -1% | 7 | i
COC[C@@H]1CCCN1Cc1cc2ccc(C)cc2nc1-c1ccc(OC)cc1 | 25% | -13% | -11 | 22µM*
Cc1cc2c(-c3ccccc3O)nc(-c3c(C)noc3C)cc2[nH]1 | 46%[87.6 µM] | u | -21 | 35µM*
O=C(NCCc1ccccn1)c1ccc2nccn2c1 | 17%[87.6 µM] | -3%[87.6 µM] | -8 | u
Cc1cccc(N2CCN(C(=O)c3cnc4c(C)cccn4c3=O)CC2C)c1 (configuration not stated) | -6% | 1% | 18 | i
Cc1ccc2nc([C@H]3CCN(C4CCC4)C3)[nH]c2c1 | u | -8%[87.6 µM] | 2 | 28µM*
Cc1cc(C)nc(CNC(=O)c2ccc3nc(-c4ccc(F)cc4)cn3c2)n1 | 20% | 11% | 2 | 28µM*
COc1ccc(CNC(=O)Cn2nc3n(c2=O)CCCCC3)cc1OC | 3% | -7% | 2 | i
CN1CCN(c2cc(=O)c3ccnc(-c4cn[nH]c4)c3o2)CC1 | 10%[87.6 µM] | 5%[87.6 µM] | -14 | 28µM*

Bioassay records deposited in PubChem by National Center for Advancing Translational Sciences (NCATS).
